This passage reports binding signal results from paper PMC6212790, “How bacterial xenogeneic silencer rok distinguishes foreign from self DNA in its resident genome”.

The full ranking holds about 33,000 sequences; the median of “e-score” is about -0.038, and the highest 2% start at about 0.33. The full list was thinned out, with the highest values kept by preference.

The target of this assay is T1, GST-Rok-C97-191 (Bacillus subtilis subsp. subtilis str. …, UniProt O34857 97-191).
T1 sequence: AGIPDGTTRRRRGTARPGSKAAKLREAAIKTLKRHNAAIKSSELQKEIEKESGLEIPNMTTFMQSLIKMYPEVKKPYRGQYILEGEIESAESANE
The assay can be described thus: protein binding microarray; Rok is a gene silencer of Bacillus subtilis; high values mean tight binding. Particulars: protein: recombinant; tags: GST (pTH5325, pDEST15-Magic modified); dsDNA, one strand shown. Put shortly:
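Every oligonucleotide joins a 25-mer constant primer to a 35-mer variable part drawn from a de Bruijn sequence of order 10, so each non-palindromic 8-mer appears at least 32 times and each palindromic 8-mer 16 times. The preference for every 8-mer is reported as a unitless, rank-based enrichment score (E-score). This score spans 0.5 for the most favored 8-mer to −0.5 for the most disfavored.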
For the sequence GCGAATAC, the binding signal is 0.0221 E-score.
In the case of GCCTACTA it was 0.229 E-score.
As to CATCCCTA, the binding signal was -0.0266 E-score.
With CCATCGGG the figure was -0.172 E-score.
With ATAATTAA the figure was 0.298 E-score; with AAGCTGAT, -0.0275 E-score; with AACTACGA, 0.283 E-score.
On to CGCATGAC, for which the binding signal is -0.0389 E-score.
With CTATACTC the figure was 0.173 E-score; with AATTACTC, 0.255 E-score.
In the case of GGGTAAAA it was 0.206 E-score.
In the case of CCTGACCA it was -0.111 E-score; in that of TATATATA, 0.454 E-score.
Take CCCACCTA: the binding signal stood at -0.0708 E-score.
In the case of AACTAGTA it was 0.47 E-score.
With TTATAAAA the figure was 0.218 E-score; with ACCTAAAA, 0.295 E-score; with AACTATAC, 0.253 E-score.
In the case of AAATACAG it was 0.123 E-score; in that of CGAACTAG, 0.299 E-score; in that of CTAATTAG, 0.362 E-score.
As to ACTAACAC, the binding signal was 0.0585 E-score.
In the case of AAACATTC it was 0.0952 E-score; in that of AACTCATA, 0.0551 E-score.
With AGAAAACA the figure was 0.0817 E-score; with AGCTCTTA, 0.106 E-score; with AATATTAT, 0.21 E-score.
With ACAGGCGT the figure was -0.077 E-score; with TAGGGGGA, -0.143 E-score; with CAACGGAC, -0.085 E-score.
In the case of ATGTACCC, the binding signal is 0.0999 E-score.
With AGATAGAC the figure was 0.0495 E-score; with ACAAACCG, -0.027 E-score.
With AACATATC the figure was 0.233 E-score; with GGTAGGAA, 0.247 E-score.
On to ATTTTTAA, for which the binding signal is 0.146 E-score.
With ACCAACTA the figure was 0.161 E-score; with CGTTTCTA, 0.369 E-score; with AGTATCTC, 0.185 E-score.
With CGCTACTA the figure was 0.326 E-score; with CAGGTAGA, 0.223 E-score.
In the case of ACGTTTCC, the binding signal was -0.131 E-score.
With GTTTTCTA the figure was 0.256 E-score; with AGGTGAAG, -0.109 E-score; with CCCGCTAC, -0.0971 E-score.
In the case of ATTAGAAA it was 0.282 E-score; in that of GAACGTTC, 0.053 E-score.
With AGCGCTCA the figure was 0.00935 E-score.
Turning to ATATGTTC, the binding signal was 0.238 E-score.
In the case of ACATCGAA it was 0.0242 E-score; in that of ACTCATCT, -0.0629 E-score.
Consider ATAATACA, for which the binding signal is 0.242 E-score.
With ACGTGAGC the figure was -0.0668 E-score; with CATATGTA, 0.36 E-score; with AGAAACTA, 0.377 E-score.
In the case of CTATTGTA it was 0.355 E-score; in that of ACTGCACC, 0.128 E-score.
With AGGCACAT the figure was -0.0618 E-score; with AATGGCGG, -0.112 E-score.
In the case of CCTGGTTA, the binding signal was 0.0123 E-score.
In the case of CACTGCTA it was 0.0112 E-score.
With AAACTAGC the figure was 0.337 E-score; with AGTACTTA, 0.355 E-score; with TACGTATA, 0.349 E-score.
In the case of GATCAATA it was 0.0798 E-score; in that of CTAGTAGC, 0.251 E-score.
Turning to TAGATAGA, the binding signal was 0.345 E-score.
In the case of ATTGCGCC it was -0.134 E-score; in that of GCTATCCA, 0.0235 E-score; in that of ACATACGC, -0.0272 E-score.
As for AAAATAGC, the binding signal was 0.21 E-score.
In the case of AACTAAAG it was -0.0536 E-score; in that of ACGATGCT, 0.0784 E-score.
For the sequence AGTCTGGG, the binding signal came to -7.1e-05 E-score.
In the case of AAGTTAAG it was -0.104 E-score; in that of TAAATGTA, 0.399 E-score; in that of TAGTTTCA, 0.361 E-score.
In the case of CGAACTAC it was 0.373 E-score; in that of AAGCTACG, 0.0766 E-score.
In the case of TATAAAAA, the binding signal is 0.244 E-score.
With CTACTACC the figure was 0.363 E-score; with ATCTACGA, 0.333 E-score.
With GAGAACTA the figure was 0.242 E-score; with AAATTCTA, 0.379 E-score.
In the case of CAATTTAA, the binding signal was 0.0656 E-score.
In the case of CTAAATTA it was 0.141 E-score; in that of ATTTATAG, 0.358 E-score; in that of CCTACTAA, 0.101 E-score.
Consider AACTACCC, for which the binding signal is 0.338 E-score.
With CATGGTTA the figure was 0.0882 E-score.
Regarding GACGTATA, the binding signal stood at 0.174 E-score.
In the case of CGTTTATC, the binding signal is 0.231 E-score.
With ACCATATG the figure was 0.229 E-score.
In the case of AAATCTAG it was 0.352 E-score; in that of ATGGTAGG, 0.278 E-score; in that of ATGAATTC, 0.0443 E-score.
In the case of GACTATTA it was 0.165 E-score; in that of GCGTAAAA, 0.139 E-score.
With CAACGAAA, the binding signal is 0.00998 E-score.
In the case of TATTTAAA, the binding signal was found to be 0.186 E-score.
For TACTACAA, the binding signal is 0.303 E-score.
In the case of CAAGGGCC it was -0.186 E-score; in that of AATCCATG, -0.019 E-score; in that of AAGTAAGG, 0.0741 E-score.
With AGTATTTA the figure was 0.301 E-score.
In the case of ATACTAGA it was 0.305 E-score.
On to CTCTCTAC, for which the binding signal was found to be 0.064 E-score.
Regarding AAGTAACA, the binding signal worked out at 0.177 E-score.
In the case of CTGCTATA it was 0.039 E-score; in that of CTAATATA, 0.36 E-score.
As for GCGGTTCC, the binding signal was -0.143 E-score.
In the case of CAGCAGGA it was -0.178 E-score.
In the case of ATGATAGG it was 0.0735 E-score; in that of GACTACCC, 0.0938 E-score.
In the case of AAATACTG it was 0.283 E-score; in that of GACTAGTC, 0.0585 E-score.
Consider TAAATCGA, for which the binding signal was found to be 0.0722 E-score.
With AACTACAG the figure was 0.327 E-score.
With CTCCTTGA the figure was -0.109 E-score; with CGATTATA, 0.261 E-score; with CCCAACTA, 0.257 E-score.
For the sequence GACTACAA, the binding signal was -0.00391 E-score.
Consider CAACAGTA, for which the binding signal worked out at 0.315 E-score.
In the case of ACGACCTA it was 0.00188 E-score; in that of CTGAAGGA, -0.156 E-score; in that of CTGTCTCA, -0.118 E-score.
On to CTCGCAAA, for which the binding signal was 0.0435 E-score.
With AGTGTAGG the figure was 0.0625 E-score; with CAAATGGC, 0.0931 E-score.
On to GTACCAGA, for which the binding signal was 0.0231 E-score.
In the case of GCTACATA it was 0.315 E-score; in that of CTTATTAA, 0.117 E-score.
As to GTAGTAGA, the binding signal is 0.368 E-score.
In the case of ATATTTAC it was 0.375 E-score; in that of CCGAGTCG, -0.148 E-score.
In the case of AGATAGTC, the binding signal amounted to 0.0233 E-score.
Regarding GATAGCTA, the binding signal worked out at 0.367 E-score.
For GACACTGC, the binding signal was -0.137 E-score.
In the case of AAAGCGAG it was -0.169 E-score; in that of AGACTACA, 0.0455 E-score.
In the case of AGGTTCAG it was 0.0249 E-score.
With GATAAATA the figure was 0.323 E-score; with GAGGAAAA, -0.0709 E-score.
For GTTAGTAA, the binding signal amounted to 0.163 E-score.
In the case of ACGTGCCT it was -0.189 E-score; in that of GTGGTAGA, 0.433 E-score; in that of AAGTAAGT, 0.263 E-score.
Consider ACAGGTTC, for which the binding signal was determined as -0.0931 E-score.
In the case of CGTCCACG it was -0.161 E-score.
With CCACAATA the figure was 0.2 E-score; with CAAGGTGA, -0.134 E-score.
ACGAATAG: the binding signal was 0.0145 E-score.
With ACTAGAGA the figure was 0.118 E-score.
With CTAGCTAA, the binding signal is 0.127 E-score.
With GGTAGACC the figure was -0.0686 E-score.
With ATTACCTG the figure was 0.0992 E-score; with TTGTACAA, 0.342 E-score; with AATATCGT, 0.204 E-score.
With GATCCGAC the figure was -0.0267 E-score.
Regarding TAAATATA, the binding signal was 0.378 E-score.
With CTTACTAC the figure was 0.171 E-score; with AGTAGTAA, 0.404 E-score; with AGTTTCTA, 0.389 E-score.
In the case of ATTGTCCG it was -0.0512 E-score.
For ACATCGCG, the binding signal worked out at 0.139 E-score.
In the case of ACTACAAT it was 0.329 E-score.
For the sequence AAGTGACT, the binding signal stood at -0.0548 E-score.
In the case of AACTAATA it was 0.288 E-score; in that of CATCAGAC, -0.171 E-score.
With CATATCTC the figure was 0.0436 E-score; with GTGTATTA, 0.11 E-score.
With TGCGACAA the figure was -0.0569 E-score.
